Experimental data taken from the supplement of paper PMC11732987, “Enantioselective OTUD7B fragment discovery through chemoproteomics screening and high-throughput optimisation” (Communications Chemistry, 2025).

Tests used:
Test in all cases: log2 ratio of Biotin-Ahx-Ub-VS probe labelling (fragment/DMSO); higher = less target engagement (more negative = stronger competition), active = hit call of the paper (q ≤ 0.05, log2 ratio ≤ -1)
Details in all cases: compound concentration: 200 uM; treatment time: 3 h
USP42 = target: T1, USP42 (UniProt Q9H9J4)
T1 sequence (whole entry): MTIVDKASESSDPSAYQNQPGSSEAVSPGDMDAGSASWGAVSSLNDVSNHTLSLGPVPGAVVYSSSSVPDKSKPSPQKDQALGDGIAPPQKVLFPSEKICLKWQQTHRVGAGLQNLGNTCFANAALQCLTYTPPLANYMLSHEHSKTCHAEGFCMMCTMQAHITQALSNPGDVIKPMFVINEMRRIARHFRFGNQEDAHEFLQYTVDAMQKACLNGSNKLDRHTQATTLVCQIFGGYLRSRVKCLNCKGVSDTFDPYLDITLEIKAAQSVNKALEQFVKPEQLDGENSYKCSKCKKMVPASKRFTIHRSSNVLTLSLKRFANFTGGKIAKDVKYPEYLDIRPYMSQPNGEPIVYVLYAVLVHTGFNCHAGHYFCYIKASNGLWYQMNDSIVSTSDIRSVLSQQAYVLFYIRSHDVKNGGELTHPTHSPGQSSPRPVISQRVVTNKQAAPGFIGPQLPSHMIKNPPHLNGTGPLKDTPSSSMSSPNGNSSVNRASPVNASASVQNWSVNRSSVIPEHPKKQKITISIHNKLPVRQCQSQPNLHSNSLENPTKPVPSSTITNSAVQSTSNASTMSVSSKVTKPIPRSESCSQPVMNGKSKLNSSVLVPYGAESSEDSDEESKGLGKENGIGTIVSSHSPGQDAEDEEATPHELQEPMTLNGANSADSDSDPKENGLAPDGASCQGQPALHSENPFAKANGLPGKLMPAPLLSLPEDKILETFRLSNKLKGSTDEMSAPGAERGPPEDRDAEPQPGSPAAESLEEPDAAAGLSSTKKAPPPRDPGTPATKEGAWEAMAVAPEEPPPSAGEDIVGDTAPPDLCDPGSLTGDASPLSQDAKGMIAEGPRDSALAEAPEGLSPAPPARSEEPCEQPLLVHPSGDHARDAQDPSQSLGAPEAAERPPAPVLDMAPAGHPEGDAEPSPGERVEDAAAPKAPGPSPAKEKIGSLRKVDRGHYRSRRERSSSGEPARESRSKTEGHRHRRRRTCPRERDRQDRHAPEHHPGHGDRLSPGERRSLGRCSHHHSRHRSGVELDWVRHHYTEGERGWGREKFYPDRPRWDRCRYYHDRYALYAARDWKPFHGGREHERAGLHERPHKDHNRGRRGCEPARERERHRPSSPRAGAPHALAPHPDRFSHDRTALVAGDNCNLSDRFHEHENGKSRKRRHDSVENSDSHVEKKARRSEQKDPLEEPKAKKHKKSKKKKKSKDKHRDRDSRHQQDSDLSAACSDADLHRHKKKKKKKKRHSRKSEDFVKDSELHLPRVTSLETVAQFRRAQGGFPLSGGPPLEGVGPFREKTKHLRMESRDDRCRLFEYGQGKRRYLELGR
Outline: (§1)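 In triplicate, 495 µg of HEK293T lysate per sample was incubated with fragment at 200 µM or vehicle for 3 h. Biotin-Ahx-Ub-VS was then added to 0.5 µM final for 1 h, and labelled DUBs were captured with NeutrAvidin, digested with LysC and trypsin, and measured by diaPASEF LC-MS/MS. Data are average log2 fragment/vehicle ratios by unpaired t-test from global-median-normalised Spectronaut label-free quantities, restricted to proteins with ≥2 unique peptides.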

USP46 = USP46 (UniProt P62068)
Chain of USP46 (P62068 whole entry): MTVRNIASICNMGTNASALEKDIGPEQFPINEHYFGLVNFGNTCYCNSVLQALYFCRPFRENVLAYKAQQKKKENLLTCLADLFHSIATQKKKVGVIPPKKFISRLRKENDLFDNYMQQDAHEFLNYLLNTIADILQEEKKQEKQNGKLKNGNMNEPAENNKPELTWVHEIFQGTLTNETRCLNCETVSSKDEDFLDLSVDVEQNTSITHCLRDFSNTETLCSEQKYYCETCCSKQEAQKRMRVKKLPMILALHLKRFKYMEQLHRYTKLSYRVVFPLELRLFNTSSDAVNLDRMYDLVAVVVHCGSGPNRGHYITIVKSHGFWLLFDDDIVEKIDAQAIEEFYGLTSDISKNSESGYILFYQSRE
Outline: as §1

USP47 = target: T2, USP47 (UniProt Q96K76)
T2 sequence (whole entry): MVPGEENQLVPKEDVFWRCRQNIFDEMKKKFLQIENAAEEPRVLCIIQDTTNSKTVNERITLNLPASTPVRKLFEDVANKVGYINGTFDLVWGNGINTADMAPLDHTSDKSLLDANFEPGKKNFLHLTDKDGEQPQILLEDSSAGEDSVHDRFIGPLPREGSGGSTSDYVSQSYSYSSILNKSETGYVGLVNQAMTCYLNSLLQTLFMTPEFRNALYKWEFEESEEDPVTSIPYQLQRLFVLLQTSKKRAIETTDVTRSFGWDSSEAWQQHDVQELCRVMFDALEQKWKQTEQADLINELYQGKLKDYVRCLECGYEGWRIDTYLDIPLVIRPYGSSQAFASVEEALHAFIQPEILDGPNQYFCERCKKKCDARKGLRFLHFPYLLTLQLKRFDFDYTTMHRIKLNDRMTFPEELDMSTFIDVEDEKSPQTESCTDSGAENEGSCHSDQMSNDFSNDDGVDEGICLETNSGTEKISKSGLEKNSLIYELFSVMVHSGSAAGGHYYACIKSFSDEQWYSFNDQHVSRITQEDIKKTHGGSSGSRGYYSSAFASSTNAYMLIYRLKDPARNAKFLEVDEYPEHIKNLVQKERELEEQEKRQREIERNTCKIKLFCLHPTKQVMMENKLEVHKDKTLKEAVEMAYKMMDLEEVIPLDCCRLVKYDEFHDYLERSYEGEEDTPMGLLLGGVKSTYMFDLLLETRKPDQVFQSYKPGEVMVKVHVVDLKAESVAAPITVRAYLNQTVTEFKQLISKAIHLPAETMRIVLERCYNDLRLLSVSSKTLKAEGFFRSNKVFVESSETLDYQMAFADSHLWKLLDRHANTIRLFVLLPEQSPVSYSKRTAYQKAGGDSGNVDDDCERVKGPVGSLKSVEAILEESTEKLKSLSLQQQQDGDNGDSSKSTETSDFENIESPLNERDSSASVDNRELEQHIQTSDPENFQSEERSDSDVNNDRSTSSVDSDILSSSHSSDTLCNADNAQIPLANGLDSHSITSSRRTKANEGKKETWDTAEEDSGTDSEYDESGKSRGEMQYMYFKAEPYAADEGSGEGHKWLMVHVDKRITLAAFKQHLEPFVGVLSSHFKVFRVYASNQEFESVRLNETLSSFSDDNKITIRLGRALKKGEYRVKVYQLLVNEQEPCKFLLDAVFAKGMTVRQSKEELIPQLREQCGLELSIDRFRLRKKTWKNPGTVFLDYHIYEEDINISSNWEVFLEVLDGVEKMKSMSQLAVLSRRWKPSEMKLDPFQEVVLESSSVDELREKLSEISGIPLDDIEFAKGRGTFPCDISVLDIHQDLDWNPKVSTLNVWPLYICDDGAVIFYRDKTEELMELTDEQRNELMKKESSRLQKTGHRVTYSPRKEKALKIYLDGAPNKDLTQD
Outline: as §1

USP48 = target: T3, USP48 (UniProt Q86UV5)
T3 sequence (whole entry): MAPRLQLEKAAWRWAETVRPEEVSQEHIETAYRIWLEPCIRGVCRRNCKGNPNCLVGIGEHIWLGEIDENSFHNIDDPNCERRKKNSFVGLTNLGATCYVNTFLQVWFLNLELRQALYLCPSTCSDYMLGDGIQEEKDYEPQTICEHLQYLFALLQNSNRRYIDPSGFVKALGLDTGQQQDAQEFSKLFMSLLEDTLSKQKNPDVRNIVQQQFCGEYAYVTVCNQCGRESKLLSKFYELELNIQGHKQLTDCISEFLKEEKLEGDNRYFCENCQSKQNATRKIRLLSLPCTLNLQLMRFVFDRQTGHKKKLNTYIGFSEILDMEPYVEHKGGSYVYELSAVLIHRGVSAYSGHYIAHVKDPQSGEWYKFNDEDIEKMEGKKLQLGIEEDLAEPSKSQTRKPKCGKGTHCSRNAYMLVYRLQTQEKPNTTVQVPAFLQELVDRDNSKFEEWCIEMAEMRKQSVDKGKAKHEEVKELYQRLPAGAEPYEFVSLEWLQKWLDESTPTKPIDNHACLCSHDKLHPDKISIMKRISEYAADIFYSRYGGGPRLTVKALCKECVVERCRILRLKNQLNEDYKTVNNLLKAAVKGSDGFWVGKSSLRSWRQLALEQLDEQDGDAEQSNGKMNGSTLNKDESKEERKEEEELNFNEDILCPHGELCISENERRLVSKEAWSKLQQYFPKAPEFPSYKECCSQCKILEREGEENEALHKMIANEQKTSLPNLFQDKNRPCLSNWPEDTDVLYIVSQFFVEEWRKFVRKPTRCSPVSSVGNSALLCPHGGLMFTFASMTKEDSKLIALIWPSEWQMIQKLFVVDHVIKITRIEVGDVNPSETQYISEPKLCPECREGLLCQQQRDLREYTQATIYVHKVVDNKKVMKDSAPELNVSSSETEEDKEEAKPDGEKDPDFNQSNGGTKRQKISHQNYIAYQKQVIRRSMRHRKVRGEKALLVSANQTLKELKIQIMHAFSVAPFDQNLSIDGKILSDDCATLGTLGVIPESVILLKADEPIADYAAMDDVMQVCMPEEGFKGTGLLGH
Outline: as §1

USP5 = target: T4, USP5 (UniProt P45974)
T4 sequence (whole entry): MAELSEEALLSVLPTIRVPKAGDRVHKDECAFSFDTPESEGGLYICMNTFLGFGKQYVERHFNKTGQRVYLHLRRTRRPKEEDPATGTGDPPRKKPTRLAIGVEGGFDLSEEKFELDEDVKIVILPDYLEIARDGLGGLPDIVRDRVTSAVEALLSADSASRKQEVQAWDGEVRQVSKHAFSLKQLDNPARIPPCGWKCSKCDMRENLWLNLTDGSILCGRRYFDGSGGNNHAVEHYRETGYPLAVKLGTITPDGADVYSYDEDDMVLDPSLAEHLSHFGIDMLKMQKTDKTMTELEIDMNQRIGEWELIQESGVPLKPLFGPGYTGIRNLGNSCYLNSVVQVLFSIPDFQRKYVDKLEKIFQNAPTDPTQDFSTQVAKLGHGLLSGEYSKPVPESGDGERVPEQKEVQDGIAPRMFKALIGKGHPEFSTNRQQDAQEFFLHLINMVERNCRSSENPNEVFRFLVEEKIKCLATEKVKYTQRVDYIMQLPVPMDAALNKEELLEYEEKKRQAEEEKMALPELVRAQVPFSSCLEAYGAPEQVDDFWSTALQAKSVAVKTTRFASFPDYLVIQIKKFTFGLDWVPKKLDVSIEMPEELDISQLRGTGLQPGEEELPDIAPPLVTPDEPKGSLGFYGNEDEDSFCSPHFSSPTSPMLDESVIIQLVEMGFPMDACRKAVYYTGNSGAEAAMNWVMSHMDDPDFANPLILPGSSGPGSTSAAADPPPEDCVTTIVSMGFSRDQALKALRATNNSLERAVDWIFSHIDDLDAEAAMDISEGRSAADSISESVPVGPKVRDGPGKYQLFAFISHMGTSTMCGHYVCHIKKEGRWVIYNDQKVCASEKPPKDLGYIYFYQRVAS
Outline: as §1

USP54 = USP54 (UniProt Q70EL1)
Outline: as §1

USP7 = USP7 (UniProt Q93009)
Chain of USP7 (Q93009 whole entry, looked up): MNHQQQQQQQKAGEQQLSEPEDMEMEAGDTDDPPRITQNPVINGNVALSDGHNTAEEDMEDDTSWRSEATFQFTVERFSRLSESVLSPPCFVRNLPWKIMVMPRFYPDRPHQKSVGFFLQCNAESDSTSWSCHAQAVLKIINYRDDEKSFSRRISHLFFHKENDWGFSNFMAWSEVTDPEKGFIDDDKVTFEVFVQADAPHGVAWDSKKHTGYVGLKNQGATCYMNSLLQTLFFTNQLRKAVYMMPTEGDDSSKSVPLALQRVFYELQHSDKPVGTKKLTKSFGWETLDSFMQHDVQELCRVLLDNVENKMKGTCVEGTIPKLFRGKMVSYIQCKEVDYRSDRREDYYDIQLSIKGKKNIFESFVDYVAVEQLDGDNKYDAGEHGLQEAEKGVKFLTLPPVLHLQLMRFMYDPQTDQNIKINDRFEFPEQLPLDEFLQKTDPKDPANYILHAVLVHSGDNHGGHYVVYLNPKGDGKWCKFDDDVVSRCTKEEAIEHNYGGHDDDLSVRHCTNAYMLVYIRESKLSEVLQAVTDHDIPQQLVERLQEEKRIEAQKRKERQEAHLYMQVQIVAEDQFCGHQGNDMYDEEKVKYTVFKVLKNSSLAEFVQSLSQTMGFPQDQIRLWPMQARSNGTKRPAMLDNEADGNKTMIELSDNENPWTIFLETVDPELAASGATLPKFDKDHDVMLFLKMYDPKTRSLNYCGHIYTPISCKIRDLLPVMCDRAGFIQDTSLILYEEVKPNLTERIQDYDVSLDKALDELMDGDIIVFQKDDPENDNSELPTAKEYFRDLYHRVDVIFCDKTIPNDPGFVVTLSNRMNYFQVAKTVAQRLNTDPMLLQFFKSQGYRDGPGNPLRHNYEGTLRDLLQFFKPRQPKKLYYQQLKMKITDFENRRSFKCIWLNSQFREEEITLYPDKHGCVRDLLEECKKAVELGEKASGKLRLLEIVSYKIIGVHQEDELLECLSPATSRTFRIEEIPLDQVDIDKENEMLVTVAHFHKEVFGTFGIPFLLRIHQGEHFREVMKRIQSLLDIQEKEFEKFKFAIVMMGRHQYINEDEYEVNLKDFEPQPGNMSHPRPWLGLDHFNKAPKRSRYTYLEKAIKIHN
Outline: as §1

USP8 = target: T5, USP8 (UniProt P40818)
T5 sequence (whole entry): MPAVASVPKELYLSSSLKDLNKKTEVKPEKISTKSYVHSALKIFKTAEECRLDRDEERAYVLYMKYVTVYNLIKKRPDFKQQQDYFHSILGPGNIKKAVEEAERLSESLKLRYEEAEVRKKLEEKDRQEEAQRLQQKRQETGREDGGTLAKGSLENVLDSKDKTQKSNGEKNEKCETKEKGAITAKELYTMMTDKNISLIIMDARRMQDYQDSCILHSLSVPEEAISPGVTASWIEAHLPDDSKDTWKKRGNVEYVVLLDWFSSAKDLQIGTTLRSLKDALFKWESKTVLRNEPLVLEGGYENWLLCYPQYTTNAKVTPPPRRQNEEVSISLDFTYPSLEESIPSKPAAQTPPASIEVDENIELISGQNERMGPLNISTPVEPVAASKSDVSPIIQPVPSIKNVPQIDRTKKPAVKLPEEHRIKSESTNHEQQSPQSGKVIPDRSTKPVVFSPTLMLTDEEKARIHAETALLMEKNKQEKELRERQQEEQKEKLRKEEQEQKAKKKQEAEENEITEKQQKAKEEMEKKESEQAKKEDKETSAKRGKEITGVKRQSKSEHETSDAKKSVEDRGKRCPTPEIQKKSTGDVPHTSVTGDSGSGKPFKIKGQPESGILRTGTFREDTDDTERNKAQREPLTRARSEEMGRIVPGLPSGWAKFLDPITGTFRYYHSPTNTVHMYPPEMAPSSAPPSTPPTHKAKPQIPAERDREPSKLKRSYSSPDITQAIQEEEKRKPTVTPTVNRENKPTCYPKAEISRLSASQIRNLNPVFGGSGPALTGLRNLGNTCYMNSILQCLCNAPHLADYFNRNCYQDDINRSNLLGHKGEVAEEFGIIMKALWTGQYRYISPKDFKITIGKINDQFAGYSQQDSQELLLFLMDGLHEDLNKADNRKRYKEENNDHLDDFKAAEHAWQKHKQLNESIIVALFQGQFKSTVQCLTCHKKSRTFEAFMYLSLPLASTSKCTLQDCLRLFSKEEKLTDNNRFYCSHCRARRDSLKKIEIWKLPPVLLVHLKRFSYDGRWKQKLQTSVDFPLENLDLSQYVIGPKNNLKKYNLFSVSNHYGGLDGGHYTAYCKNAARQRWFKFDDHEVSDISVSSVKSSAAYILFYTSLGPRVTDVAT
Outline: as §1

USP9X = USP9X (UniProt Q93008)
Chain of USP9X (Q93008 whole entry): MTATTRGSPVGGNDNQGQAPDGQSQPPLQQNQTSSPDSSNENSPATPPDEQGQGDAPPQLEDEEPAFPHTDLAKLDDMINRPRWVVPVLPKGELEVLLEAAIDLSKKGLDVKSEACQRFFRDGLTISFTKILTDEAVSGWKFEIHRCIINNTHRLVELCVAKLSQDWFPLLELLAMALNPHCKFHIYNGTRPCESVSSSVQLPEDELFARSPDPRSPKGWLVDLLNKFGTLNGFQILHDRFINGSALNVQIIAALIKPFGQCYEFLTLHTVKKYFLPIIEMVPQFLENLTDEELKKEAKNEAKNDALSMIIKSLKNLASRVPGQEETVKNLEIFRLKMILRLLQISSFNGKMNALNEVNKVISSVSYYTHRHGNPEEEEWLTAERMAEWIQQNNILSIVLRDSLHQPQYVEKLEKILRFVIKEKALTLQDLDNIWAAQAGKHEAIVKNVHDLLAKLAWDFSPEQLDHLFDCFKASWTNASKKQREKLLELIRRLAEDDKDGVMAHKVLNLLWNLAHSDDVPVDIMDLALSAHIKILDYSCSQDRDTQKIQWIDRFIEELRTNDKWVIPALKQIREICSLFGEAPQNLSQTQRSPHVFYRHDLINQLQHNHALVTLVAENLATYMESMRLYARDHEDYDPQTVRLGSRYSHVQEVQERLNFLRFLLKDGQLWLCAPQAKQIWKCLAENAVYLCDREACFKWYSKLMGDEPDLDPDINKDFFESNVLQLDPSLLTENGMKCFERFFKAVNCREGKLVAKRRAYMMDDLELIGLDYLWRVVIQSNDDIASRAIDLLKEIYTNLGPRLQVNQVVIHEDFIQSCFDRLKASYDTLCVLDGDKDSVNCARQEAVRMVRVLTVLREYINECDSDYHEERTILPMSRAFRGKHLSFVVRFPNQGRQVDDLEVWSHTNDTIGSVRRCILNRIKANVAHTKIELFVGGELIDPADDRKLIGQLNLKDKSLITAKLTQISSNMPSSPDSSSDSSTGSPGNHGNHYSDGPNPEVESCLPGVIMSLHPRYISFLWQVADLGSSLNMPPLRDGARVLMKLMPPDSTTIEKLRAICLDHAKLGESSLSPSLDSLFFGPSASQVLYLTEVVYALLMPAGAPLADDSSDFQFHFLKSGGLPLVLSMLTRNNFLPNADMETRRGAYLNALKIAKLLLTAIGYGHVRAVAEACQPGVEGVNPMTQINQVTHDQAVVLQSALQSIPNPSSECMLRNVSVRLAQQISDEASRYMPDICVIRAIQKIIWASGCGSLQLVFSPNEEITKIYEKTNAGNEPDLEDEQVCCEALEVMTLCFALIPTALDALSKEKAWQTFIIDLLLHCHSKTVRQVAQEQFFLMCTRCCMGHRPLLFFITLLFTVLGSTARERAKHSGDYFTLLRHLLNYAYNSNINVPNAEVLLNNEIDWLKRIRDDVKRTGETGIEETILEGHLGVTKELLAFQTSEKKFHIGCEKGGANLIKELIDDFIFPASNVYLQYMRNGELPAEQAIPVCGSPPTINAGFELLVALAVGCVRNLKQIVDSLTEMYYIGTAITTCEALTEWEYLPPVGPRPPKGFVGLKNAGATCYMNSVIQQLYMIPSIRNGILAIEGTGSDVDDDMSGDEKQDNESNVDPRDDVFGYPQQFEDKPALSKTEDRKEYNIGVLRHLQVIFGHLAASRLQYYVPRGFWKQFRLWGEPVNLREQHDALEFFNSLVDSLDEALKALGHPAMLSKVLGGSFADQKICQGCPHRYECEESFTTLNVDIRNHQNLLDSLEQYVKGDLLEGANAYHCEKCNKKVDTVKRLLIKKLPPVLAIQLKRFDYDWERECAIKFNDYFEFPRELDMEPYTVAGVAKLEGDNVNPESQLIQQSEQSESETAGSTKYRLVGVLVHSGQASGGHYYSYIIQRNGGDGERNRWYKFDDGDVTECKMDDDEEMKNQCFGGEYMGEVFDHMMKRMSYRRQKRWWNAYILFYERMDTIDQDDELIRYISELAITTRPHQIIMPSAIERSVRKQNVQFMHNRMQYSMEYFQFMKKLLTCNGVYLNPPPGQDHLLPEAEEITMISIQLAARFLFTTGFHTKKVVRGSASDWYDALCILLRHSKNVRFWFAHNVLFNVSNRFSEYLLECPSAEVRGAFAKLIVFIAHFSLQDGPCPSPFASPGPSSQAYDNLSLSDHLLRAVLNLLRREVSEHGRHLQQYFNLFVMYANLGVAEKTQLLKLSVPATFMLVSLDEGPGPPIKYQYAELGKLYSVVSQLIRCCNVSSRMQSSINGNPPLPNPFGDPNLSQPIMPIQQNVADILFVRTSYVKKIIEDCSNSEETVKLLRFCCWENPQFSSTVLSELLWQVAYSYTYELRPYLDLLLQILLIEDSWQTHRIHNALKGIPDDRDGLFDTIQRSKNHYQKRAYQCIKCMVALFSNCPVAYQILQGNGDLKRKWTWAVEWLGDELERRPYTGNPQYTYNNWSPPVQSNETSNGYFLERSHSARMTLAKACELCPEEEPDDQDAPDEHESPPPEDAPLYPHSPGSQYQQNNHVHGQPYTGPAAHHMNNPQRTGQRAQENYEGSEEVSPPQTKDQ
Outline: as §1

UniProt O00487 = target: UniProt O00487
Chain of UniProt O00487 (O00487 whole entry): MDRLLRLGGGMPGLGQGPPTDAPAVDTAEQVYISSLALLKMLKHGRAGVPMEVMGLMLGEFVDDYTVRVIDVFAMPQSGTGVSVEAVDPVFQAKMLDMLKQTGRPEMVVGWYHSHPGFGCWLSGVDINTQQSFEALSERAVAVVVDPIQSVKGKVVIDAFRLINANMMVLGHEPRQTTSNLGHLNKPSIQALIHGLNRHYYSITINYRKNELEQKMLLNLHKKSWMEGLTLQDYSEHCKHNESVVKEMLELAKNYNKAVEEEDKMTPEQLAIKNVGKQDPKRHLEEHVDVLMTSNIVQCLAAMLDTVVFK
Outline: as §1

Measured: log2 ratio of Biotin-Ahx-Ub-VS probe labelling

O=C(CCl)Nc1ccc(F)cc1F
inactive: USP42 -0.555 | USP46 -0.0216 | USP47 -0.211 | USP48 -0.0331 | USP5 -0.0493 | USP54 0.615 | USP7 -0.0738 | USP8 -0.257 | USP9X -0.218 | UniProt O00487 -0.099
